Compounds with a hit are over-represented: about 18% of the library has one in this group of screens.
GCN5L2 inh: inhibitors of human GCN5L2 histone acetyltransferase; Q92830; GCN5L2 HAT assay, ThioGlo1 CoA-SH fluorescence; Potency, µM (top dose mostly 58.9 µM), for inactives: top-dose activity change, negative = inhibition, actives largely listed as inhibitors; 390,000 tested, 0.21% active; AID 504327
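Compounds, pin-transferred from DMSO stocks, meet 20nM GCN5L2 for 15 min before the reaction begins with H3(1-25) peptide (75uM) and acetyl-CoA (70uM). Thiol-reactive ThioGlo1 reports CoA release over 20 min at room temperature.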
TDP1 block: inhibitors of human tyrosyl-DNA phosphodiesterase TDP1; 350,000 tested, 0.28% active; Potency, µM (titrated, usually from 130 µM), for the others: top-dose activity change, negative = inhibition, usual class: inhibitors; recombinant TDP1, AlphaScreen DNA substrate cleavage; Q9NUW8; also: nearly all actives have a fitted effect of over 40% in size
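Tdp1 1 nM final; 15 min RT w/ cpd; substrate 15 nM, 5 min; beads 10 ug/ml, 10 min; AlphaScreen read. Neg ctrl: no enzyme.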
VDR inh: blocks the human vitamin D receptor. VDR-SRC2-3 peptide fluorescence polarization, 2 h. Potency, µM, inactives show max response, negative = inhibition, usual class: inhibitors. 400,000 tested, 0.93% active. AID 504847
Target sequence (P11473 whole entry, looked up): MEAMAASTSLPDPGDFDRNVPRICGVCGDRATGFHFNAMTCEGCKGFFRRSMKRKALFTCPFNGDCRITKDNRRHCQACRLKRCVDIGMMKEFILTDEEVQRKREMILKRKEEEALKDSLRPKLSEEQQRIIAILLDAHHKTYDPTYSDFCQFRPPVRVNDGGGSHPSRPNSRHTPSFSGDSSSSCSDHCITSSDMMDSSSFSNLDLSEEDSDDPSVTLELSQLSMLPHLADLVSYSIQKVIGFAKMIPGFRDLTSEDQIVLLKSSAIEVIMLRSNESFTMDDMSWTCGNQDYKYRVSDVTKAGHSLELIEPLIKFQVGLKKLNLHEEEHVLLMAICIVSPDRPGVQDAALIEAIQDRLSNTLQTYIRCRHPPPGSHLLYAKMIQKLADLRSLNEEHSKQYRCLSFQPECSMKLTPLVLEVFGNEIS
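Fluorescence polarization assay measuring small-molecule disruption of VDR binding to the coregulator peptide SRC2-3. Compounds were pin-transferred (23 nl) into the reagent mix and incubated 2 h at room temperature before reading.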
PLK1 PBD inh: blocks phosphopeptide binding to human PLK1 polo-box domain; 360,000 tested, 2.8% active; Potency, µM, for inactives: max response, negative = inhibition, hits mostly inhibitors; Plk1 PBD binding of FITC phosphopeptide, fluorescence polarization; also: series mostly up to about 57 µM; nearly all actives have a fitted effect of over 65% in size
TDP1 cell noCPT: qHTS for Inhibitors of human tyrosyl-DNA phosphodiesterase 1 (TDP1): qHTS in cells in absence of CPT. DT40 Tdp1-/- hTDP1 cells, no CPT, ATP luminescence, 48 h. Potency, µM (titrated, usually from 46.2 µM), inactives show at the highest dose activity change, negative = growth inhibition, hits mostly inhibitors. 420,000 tested, 15% active. AID 686978, 2013; also: nearly all actives have a fitted effect of over 55% in size
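Chicken DT40 Tdp1-/- cells stably complemented with human TDP1 were seeded at 400 cells/well with DMSO in place of 20 nM camptothecin. After compound pinning, cells grew at least 48 hr at 37 °C; viability read by CellTiter-Glo luminescence.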
DT40 TDP1 CPT: DT40-hTDP1 cell growth loss with CPT; AID 686979; Potency, µM (highest dose often 46.2 µM), inactives show at the highest dose activity change, negative = growth inhibition, actives largely listed as inhibitors; 420,000 tested, 12% active; chicken DT40 Tdp1-/-;hTDP1 cells + 20 nM CPT, ATP luminescence, 48 h; also: nearly all actives have a fitted effect of over 55% in size
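Chicken DT40 Tdp1-/- cells stably complemented with human TDP1 were seeded at 400 cells/well in medium containing 20 nM camptothecin, exposed to pin-transferred compounds, and grown at 37 °C for at least 48 hr. Viability was read as ATP luminescence.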
The depositor's hits bear a star; ? = inconclusive; . = no result given; [ ] = another dose, or the depositor's remark. Calls follow the shape of the dose curve; as a rule, active = well fitted curve in the direction sought with a large enough effect; inconclusive = small, poorly fitted or top-dose-only effect, or another doubt; inactive = no such curve, though single readings can be large; an effect the other way counts as inactive or inconclusive. % is scaled to controls: 0 for no effect and ±100 for the full control effect; potency is read from the fitted curve at half-maximal effect.

SMILES | GCN5L2 inh | TDP1 block | VDR inh | PLK1 PBD inh | TDP1 cell noCPT | DT40 TDP1 CPT
CC(C)(C)SCCNC(=O)/C=C/c1cccc([N+](=O)[O-])c1 | -4% | 8% | -19% | ? | ? | -3%
CCc1ccc(NC(=O)CSc2ccc(-c3ccco3)nn2)cc1 | -5% | 0% | 79µM* | 19µM* | ? | ?
CC(C)C(NC(=O)c1ccc(C(C)(C)C)cc1)C(=O)N1CCCC1 (configuration not stated) | -4% | 0% | -12% | 0% | ? | ?
CC1CCC(C(C)C)C(OC(=O)Cn2c(-c3ccccc3)[n+](C)c3ccccc32)C1 (configuration not stated) | -5% | 6% | -11% | -13% | 0.46µM* | 0.52µM*
COC(=O)CNC(=O)C(Cc1ccccc1)NS(=O)(=O)c1ccc2c(c1)c(=O)n(C)c(=O)n2C (configuration not stated) | 1% | -5% | -2% | -11% | -16% | -1%
COc1ccc(CCN(C)C2CC(=O)N(c3ccccc3)C2=O)cc1OC (configuration not stated) | 0% | 7% | 3% | 4% | ? | 9.2µM*
O=C(Nc1ccc2c(c1)OCO2)C1Cc2c(-c3ccccc3Oc3ccccc3)ccnc2O1 (configuration not stated) | . | . | . | 0% | ? | ?
O=C(/C=C/c1ccccc1)Nc1ccc(S(=O)(=O)N2CCOCC2)cc1 | . | . | 15% | -2% | -18% | -18%
COc1ccc(Cn2c(SCC(=O)NCc3ccccc3)nc3ccccc32)cc1 | 16% | 1% | 0% | . | ? | ?
Cc1c(NC(=O)Nc2ccc(Br)cc2F)sc2nc3n(c(=O)c12)CCC(C)CC3 (configuration not stated) | -9% | 2% | 17% | . | ? | 3.7µM*
CN1CCN(c2ccc(C(=O)c3ccc(Br)cc3)cc2[N+](=O)[O-])CC1 | -8% | 9% | -8% | -15% | 15µM* | ?
COc1ccc(NS(=O)(=O)c2ccc3[nH]c4c(c3c2)CCCCC4)cc1 | -2% | 3% | 4% | . | 23µM* | 16µM*
CC1=C(C(=O)Nc2ccc(C)cc2C)C(c2ccc(Cl)cc2)n2nc(C(=O)OC(C)C)nc2N1 (configuration not stated) | 2% | 1% | -19% | -7% | 16µM* | ?
CC1(C(=O)NS(=O)(=O)c2ccc(Cl)cc2)CCN1C(=O)Cc1ccsc1 (configuration not stated) | . | . | . | 1% | -14% | -18%
CC(C)(C)OC(=O)NC(CNCc1ccccc1)Cc1ccccc1 (configuration not stated) | 0% | -6% | 7% | -11% | ? | 13µM*
COc1ccc(C2/C(=C(\O)c3ccc4c(c3)CC(C)O4)C(=O)C(=O)N2Cc2cccnc2)c(OC)c1 (configuration not stated) | -3% | 5% | -2% | -3% | 4% | -3%
CC1=CC(=C(C#N)c2nc3ccccc3s2)C=C(C)N1c1ccc(F)cc1 | -3% | 0% | 1% | 21µM* | ? | ?
